Data as given in ChEMBL document CHEMBL1961873, “Compounds: GSK PKIS; Assays: Nanosyn kinase panel” (2012).
“And” between values parts separate entries of the source, which are not always exact repeats. Equal values may be shown once.

Columns and labels:
[1] = molecular target: Ribosomal protein S6 kinase alpha-6 (Homo sapiens) (UniProt Q9UK32); settings: at 1 µM;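 note: each value is a mean inhibition of RSK4 from a GSK PKIS panel screen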
[2] = molecular target: T1, Serine/threonine-protein kinase Sgk1 (Homo sapiens) (UniProt O00141); settings: at 0.1 µM
T1 sequence (whole entry): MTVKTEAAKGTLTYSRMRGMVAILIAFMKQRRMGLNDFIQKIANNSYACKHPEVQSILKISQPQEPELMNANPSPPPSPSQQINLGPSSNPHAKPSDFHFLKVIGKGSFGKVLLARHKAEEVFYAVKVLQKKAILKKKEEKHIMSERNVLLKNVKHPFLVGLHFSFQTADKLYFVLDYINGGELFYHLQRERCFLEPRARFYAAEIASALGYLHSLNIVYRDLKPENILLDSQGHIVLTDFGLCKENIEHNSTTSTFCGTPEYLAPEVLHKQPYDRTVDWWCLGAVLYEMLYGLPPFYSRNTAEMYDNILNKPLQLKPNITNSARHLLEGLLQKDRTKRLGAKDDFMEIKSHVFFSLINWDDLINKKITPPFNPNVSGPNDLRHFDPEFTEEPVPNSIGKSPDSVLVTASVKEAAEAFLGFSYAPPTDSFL

[3] = molecular target: T1, Serine/threonine-protein kinase Sgk1 (Homo sapiens); settings: at 1 µM
[4] = molecular target: T2, Serine/threonine-protein kinase Sgk2 (Homo sapiens) (UniProt Q9HBY8); settings: at 0.1 µM
T2 sequence (whole entry): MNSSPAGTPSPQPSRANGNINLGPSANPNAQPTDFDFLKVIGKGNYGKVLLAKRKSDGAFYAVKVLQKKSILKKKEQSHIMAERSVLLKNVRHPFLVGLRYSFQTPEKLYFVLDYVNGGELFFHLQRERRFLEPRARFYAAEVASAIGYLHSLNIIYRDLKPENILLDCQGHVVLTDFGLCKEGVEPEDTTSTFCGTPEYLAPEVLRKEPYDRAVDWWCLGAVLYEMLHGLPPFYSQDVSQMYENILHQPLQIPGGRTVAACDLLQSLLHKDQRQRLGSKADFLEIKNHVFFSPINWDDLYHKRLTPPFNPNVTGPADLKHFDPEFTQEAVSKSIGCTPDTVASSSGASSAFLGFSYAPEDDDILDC

[5] = molecular target: T2, Serine/threonine-protein kinase Sgk2 (Homo sapiens); settings: at 1 µM
[6] = molecular target: T3, Serine/threonine-protein kinase Sgk3 (Homo sapiens) (UniProt Q96BR1); settings: at 0.1 µM
T3 sequence (whole entry): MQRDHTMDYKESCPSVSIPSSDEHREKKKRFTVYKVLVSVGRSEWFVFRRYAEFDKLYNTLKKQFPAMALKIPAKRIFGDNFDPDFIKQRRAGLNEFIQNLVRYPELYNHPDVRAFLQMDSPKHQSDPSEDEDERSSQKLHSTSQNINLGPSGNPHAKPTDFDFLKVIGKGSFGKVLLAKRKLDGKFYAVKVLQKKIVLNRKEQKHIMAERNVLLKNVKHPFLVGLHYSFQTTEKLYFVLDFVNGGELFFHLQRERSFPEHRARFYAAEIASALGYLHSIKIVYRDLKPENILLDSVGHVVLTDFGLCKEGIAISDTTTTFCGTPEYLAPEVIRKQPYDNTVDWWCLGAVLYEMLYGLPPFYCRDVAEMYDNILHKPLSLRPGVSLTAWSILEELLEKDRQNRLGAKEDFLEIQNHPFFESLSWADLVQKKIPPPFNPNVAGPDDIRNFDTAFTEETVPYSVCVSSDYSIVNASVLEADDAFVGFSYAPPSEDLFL

[7] = molecular target: T3, Serine/threonine-protein kinase Sgk3 (Homo sapiens); settings: at 1 µM
[8] = molecular target: 5'-AMP-activated protein kinase catalytic subunit alpha-1 (Homo sapiens) (UniProt Q13131); settings: at 0.1 µM
[9] = molecular target: 5'-AMP-activated protein kinase catalytic subunit alpha-1 (Homo sapiens) (UniProt Q13131); settings: at 1 µM
[10] = molecular target: 5'-AMP-activated protein kinase catalytic subunit alpha-2 (Homo sapiens) (UniProt P54646); settings: at 0.1 µM
[11] = molecular target: 5'-AMP-activated protein kinase catalytic subunit alpha-2 (Homo sapiens) (UniProt P54646); settings: at 1 µM
[12] = molecular target: T4, NUAK family SNF1-like kinase 1 (Homo sapiens) (UniProt O60285); settings: at 0.1 µM
T4 sequence (whole entry): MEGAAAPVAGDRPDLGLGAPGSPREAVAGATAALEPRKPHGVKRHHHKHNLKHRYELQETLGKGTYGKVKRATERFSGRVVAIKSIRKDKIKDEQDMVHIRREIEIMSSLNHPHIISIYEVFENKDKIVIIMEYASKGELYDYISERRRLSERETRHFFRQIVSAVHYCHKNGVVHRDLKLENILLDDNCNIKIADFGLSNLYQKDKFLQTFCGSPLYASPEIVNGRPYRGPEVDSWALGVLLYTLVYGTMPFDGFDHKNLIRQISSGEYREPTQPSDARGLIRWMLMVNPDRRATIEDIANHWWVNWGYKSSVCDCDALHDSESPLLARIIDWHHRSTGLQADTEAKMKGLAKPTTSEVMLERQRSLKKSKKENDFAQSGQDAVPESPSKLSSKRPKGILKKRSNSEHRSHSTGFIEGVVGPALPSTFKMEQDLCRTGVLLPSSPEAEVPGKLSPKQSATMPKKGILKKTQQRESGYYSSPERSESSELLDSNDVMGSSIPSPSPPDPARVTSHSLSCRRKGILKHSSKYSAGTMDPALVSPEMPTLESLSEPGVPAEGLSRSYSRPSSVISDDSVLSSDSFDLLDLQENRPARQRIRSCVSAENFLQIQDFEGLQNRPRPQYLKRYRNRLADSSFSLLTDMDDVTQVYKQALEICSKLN

[13] = molecular target: T4, NUAK family SNF1-like kinase 1 (Homo sapiens); settings: at 1 µM
[14] = molecular target: T5, Serine/threonine-protein kinase BRSK1 (Homo sapiens) (UniProt Q8TDC3); settings: at 0.1 µM
T5 sequence (whole entry): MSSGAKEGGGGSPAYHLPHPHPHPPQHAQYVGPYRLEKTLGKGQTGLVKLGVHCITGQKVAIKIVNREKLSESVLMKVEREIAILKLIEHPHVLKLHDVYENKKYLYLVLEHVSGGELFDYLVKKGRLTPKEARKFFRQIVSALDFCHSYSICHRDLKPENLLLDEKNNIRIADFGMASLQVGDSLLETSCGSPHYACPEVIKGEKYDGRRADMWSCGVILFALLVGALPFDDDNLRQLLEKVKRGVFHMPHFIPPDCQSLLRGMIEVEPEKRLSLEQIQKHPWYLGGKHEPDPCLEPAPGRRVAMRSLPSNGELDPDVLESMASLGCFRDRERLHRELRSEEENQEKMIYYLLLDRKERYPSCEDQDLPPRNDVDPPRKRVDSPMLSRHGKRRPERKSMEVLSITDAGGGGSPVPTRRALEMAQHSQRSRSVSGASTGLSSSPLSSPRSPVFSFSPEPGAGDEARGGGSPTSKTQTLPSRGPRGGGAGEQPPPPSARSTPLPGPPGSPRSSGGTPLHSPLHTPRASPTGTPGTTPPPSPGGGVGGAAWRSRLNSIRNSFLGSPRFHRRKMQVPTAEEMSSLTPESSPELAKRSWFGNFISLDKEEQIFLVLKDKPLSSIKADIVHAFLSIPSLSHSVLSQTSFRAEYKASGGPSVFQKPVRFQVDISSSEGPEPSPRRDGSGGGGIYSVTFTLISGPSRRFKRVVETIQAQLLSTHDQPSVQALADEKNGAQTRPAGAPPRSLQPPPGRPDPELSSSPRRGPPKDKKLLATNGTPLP

[15] = molecular target: T5, Serine/threonine-protein kinase BRSK1 (Homo sapiens); settings: at 1 µM
[16] = molecular target: T6, Serine/threonine-protein kinase BRSK2 (Homo sapiens) (UniProt Q8IWQ3); settings: at 0.1 µM
T6 sequence (whole entry): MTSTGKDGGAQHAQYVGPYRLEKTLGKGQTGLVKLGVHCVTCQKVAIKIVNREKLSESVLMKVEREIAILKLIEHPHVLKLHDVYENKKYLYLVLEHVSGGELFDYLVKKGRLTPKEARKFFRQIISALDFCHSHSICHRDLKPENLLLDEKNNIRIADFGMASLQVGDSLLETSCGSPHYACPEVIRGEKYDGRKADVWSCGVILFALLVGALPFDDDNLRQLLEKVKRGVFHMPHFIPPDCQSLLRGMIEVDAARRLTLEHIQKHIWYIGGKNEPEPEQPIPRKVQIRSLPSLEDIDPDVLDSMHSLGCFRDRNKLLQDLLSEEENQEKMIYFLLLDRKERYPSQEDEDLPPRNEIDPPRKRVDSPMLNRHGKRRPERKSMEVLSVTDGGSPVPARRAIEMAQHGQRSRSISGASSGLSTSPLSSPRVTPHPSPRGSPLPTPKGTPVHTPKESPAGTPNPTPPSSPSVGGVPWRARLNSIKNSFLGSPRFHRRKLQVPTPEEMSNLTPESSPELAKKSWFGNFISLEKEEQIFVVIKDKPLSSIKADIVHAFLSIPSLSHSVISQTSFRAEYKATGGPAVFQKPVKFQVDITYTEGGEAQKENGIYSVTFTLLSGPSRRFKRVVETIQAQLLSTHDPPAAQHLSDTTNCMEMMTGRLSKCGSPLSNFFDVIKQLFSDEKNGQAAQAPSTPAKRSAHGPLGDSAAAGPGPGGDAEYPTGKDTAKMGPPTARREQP

[17] = molecular target: T6, Serine/threonine-protein kinase BRSK2 (Homo sapiens); settings: at 1 µM
[18] = molecular target: Calcium/calmodulin-dependent protein kinase type 1D (Homo sapiens) (UniProt Q8IU85); settings: at 0.1 µM
[19] = molecular target: Calcium/calmodulin-dependent protein kinase type 1D (Homo sapiens) (UniProt Q8IU85); settings: at 1 µM
[20] = molecular target: Calcium/calmodulin-dependent protein kinase type II subunit alpha (Homo sapiens) (UniProt Q9UQM7); settings: at 0.1 µM;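 note: reported values are averages (mean inhibition of CAMK2A)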
Sequence of Calcium/calmodulin-dependent protein kinase type II subunit alpha (Homo sapiens) (Q9UQM7 whole entry): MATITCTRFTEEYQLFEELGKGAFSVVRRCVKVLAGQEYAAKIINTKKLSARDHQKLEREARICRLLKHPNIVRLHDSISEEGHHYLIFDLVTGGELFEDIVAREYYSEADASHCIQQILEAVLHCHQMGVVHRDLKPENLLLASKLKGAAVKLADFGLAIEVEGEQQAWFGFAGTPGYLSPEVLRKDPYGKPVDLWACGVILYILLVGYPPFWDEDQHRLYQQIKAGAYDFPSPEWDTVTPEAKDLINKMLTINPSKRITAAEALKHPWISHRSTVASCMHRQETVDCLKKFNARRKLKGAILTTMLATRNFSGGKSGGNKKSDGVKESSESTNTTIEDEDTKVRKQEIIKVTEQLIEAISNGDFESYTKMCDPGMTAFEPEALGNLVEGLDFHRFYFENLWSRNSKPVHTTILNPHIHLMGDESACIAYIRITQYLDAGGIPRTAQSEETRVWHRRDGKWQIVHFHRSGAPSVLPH

Sequence of Ribosomal protein S6 kinase alpha-6 (Homo sapiens) (Q9UK32 whole entry): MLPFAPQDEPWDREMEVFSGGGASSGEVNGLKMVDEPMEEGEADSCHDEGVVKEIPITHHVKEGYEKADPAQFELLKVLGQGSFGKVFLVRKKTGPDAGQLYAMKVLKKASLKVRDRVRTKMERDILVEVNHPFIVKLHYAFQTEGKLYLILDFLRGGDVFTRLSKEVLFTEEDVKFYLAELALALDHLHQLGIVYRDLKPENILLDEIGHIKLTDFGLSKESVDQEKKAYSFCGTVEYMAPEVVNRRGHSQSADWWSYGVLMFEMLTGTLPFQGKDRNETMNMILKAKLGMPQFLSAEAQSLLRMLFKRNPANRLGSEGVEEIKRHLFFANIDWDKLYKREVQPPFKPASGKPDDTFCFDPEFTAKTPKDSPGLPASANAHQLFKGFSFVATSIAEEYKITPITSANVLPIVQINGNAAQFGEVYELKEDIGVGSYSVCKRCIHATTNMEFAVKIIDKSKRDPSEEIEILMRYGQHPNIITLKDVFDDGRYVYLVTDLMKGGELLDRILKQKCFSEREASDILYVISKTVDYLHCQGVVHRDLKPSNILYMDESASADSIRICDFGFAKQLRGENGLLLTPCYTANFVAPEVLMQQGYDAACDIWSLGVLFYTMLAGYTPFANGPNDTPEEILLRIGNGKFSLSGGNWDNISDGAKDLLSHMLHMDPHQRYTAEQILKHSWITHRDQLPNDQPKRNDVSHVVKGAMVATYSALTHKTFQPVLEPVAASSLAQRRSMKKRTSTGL
Sequence of 5'-AMP-activated protein kinase catalytic subunit alpha-2 (Homo sapiens) (P54646 whole entry, looked up): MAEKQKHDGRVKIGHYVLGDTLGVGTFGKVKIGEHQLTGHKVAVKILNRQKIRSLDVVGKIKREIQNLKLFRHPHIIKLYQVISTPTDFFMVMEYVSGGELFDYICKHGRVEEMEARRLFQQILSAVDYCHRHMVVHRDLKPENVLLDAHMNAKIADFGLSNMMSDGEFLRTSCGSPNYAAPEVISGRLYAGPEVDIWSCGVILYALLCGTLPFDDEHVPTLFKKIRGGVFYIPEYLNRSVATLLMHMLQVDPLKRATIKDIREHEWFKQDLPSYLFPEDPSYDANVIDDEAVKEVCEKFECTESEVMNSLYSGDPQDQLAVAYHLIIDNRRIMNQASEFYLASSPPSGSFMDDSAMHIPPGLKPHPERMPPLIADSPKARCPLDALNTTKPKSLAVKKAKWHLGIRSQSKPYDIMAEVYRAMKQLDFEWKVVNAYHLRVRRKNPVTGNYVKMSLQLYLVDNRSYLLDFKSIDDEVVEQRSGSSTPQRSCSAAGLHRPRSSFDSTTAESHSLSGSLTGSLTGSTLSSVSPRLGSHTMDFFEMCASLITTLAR
Sequence of 5'-AMP-activated protein kinase catalytic subunit alpha-1 (Homo sapiens) (Q13131 whole entry, looked up): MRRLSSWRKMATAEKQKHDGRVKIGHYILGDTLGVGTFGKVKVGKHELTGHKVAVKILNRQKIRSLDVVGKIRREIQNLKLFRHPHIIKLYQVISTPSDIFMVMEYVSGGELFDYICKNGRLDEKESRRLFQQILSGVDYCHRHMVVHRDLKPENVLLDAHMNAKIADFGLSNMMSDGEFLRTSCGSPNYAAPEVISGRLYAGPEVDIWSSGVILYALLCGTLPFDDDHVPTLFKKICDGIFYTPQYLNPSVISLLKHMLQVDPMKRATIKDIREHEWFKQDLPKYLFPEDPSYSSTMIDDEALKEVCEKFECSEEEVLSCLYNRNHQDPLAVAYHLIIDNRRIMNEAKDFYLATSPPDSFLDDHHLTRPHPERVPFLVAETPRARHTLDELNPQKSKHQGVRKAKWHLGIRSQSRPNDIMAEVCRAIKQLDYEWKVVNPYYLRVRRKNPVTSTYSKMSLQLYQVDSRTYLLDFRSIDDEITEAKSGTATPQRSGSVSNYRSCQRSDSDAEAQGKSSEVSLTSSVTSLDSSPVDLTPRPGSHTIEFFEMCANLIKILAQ
Sequence of Calcium/calmodulin-dependent protein kinase type 1D (Homo sapiens) (Q8IU85 whole entry, looked up): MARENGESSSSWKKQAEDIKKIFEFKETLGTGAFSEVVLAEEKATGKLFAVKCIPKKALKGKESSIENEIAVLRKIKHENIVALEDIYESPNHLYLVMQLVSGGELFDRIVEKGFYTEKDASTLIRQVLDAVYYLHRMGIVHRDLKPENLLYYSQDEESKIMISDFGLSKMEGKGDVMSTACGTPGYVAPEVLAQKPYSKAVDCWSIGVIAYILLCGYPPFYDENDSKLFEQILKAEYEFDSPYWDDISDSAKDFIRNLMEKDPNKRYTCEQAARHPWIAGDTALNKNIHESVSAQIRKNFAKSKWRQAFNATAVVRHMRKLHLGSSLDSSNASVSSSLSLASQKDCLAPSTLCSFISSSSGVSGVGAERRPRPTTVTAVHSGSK

SMILES	inhibition [1]	inhibition [2]	inhibition [3]	inhibition [4]	inhibition [5]	inhibition [6]	inhibition [7]	inhibition [8]	inhibition [9]	inhibition [10]	inhibition [11]	inhibition [12]	inhibition [13]	inhibition [14]	inhibition [15]	inhibition [16]	inhibition [17]	inhibition [18]	inhibition [19]	inhibition [20]
Cc1nnc(-c2cccc(-c3ccc(C(=O)NCC4CC4)cc3)c2)o1	2.8%	4.47%	10.8%	2.96%	7.09%	3.56%	7.89%	5.16%	6.56%	0.86%	4.4%	3.1%	2.61%	0.57%	2.35%	6.6%	3.96%	-0.22%	0.22%	5.78%
CN1CCC(C(=O)Nc2n[nH]c3nc(-c4ccc(O)cc4)c(Br)cc23)CC1	12.7% and 9.62%	5.12% and 1.94%	10.4% and 4.16%	3.28% and 2.28%	6.79% and 6.21%	1.96% and 6.46%	6.31% and 0.32%	5.11% and 1.11%	18.7% and 10.6%	3.96% and 2.49%	10.2% and 5.07%	2.41% and 0.87%	12% and 2.56%	5.59% and 6.13%	31.5% and 25.9%	6.63% and 3.74%	36.1% and 27.2%	1.98% and 1.28%	15.6% and 15.7%	3.72% and 2.36%
COc1cccc(-n2ncc3c(N/N=C/c4ccc(C(=O)NCCN(C)C)cc4)ncnc32)c1	6.67%	8.85%	47.9%	6.05%	40.1%	3.22%	3.92%	3.69%	12.3%	2.3%	14.5%	43.9%	77.2%	23.5%	67.2%	33.3%	72%	0.97%	5.99%	2.13%
O=C(Nc1n[nH]c2nnc(-c3cccnc3)cc12)C1CC1	0.26%	0.71%	-0.17%	-0.62%	3.04%	-2.68%	-0.26%	-0.35%	0.39%	0.65%	0.41%	1.34%	0.53%	-0.56%	-3.34%	0.35%	1.6%	0.85%	0.89%	-1.44%
NS(=O)(=O)c1ccc(N/N=C2\C(=O)Nc3ccc(C(=O)NCc4ccncc4)cc32)cc1	11.3%	3.41%	12.9%	0.65%	8.08%	4.07%	8.33%	41.7%	75.5%	5.3%	34.9%	18.9%	59.5%	6.67%	39.7%	17.2%	55.8%	-0.48%	-0.33%	2.84%
CCS(=O)(=O)c1ccc(OC)c(Nc2ncc(-c3cccc(F)c3)o2)c1	6.33%	2.66%	4%	0.06%	1.18%	3.85%	3.03%	2.82%	5.78%	7.22%	5.58%	0.71%	12.5%	1.15%	-0.68%	1.63%	3.22%	0.89%	2.56%	2.75%
